PMC5540273 (PLoS ONE, 2017)

Tested on: HCK
Details: concentration: 1 μM, replicates: in singlicate; n = 1
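Further: KINOMEscan kinase panel screen.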

Going from Cn1cncc1-c1ccc2ncnc(Nc3ccc(OCc4ccccc4)cc3)c2c1 [GW320571] to Cn1ccc2ncnc(Oc3ccc(Nc4nc5ccccc5[nH]4)cc3)c21, the “%Inh” value rises from 0% to 8%.

Cc1cc(-c2ccc3c(c2)CC[C@@H](N[C@@H](C)c2ccccc2)C3)cnc1N.Cl [GW412617] and COc1cc2ncnc(Nc3ccc4nc(-c5ccccc5)[nH]c4c3)c2cc1OC.Cl [GW282450] are the same in “%Inh” value: 0% for the first, 0% for the second.

Fc1cccc(COc2nnc(-c3ccc4c(c3)CCO4)o2)c1 and O=C(Nc1n[nH]c2cc(-c3cccc(F)c3F)ccc12)C1CC1 [SB-733894] are the same in “%Inh” value: 0% for the first, 0% for the second.

COc1cc(Nc2nccc(N3CCC(NC(=O)Nc4cc(C)ccc4C)C3)n2)cc(OC)c1OC (centres unmarked) [GSK1379762] and COc1cc2nccc(Nc3ccc(NC(=O)c4ccc(C)cc4)c(O)c3)c2cc1OC.Cl [GW440132] are the same in “%Inh” value: 0% for the first, 0% for the second.

Going from CC(C)(C)c1ccc(C(=O)Nc2cn3cc(Cl)ccc3n2)cc1 to CC(C)(C)c1ccc(C(=O)Nc2cn3cc(-c4cccnc4)ccc3n2)cc1, the “%Inh” value rises from 1% to 44%.

First: COc1ccc2nc(-c3cccc(C)n3)nc(Nc3ccncc3)c2c1 [GSK204919]
Second: Cc1cccc(-c2nc(Nc3ccncc3)c3ccccc3n2)n1 [GW855857]
The “%Inh” value of the first is lower: 0% for the first, 11% for the second.

Compared with Cc1c(O)cccc1Nc1ccnc2ccc(C(F)(F)F)cc12.Cl [GW466413], Cc1cccc(-c2cc(Nc3ccncc3)c3ccccc3n2)n1 [GSK223675] is lower in “%Inh” value: 43% for the first, 0% for the second.

Cc1ccc(-c2cc(-c3c[nH]nc3-c3ccccn3)ccn2)cc1 [GW684088] and COc1cccc(-c2cc(-c3c[nH]nc3-c3ccccn3)ccn2)c1 [GW680338] are the same in “%Inh” value: 0% for the first, 0% for the second.

O=S(=O)(c1ccc(-c2ccnc3[nH]ccc23)cc1)N1CCCC1 [GSK846226] and CCCc1ccc(S(=O)(=O)NC2CCN(c3ccnc(Nc4ccc(F)cc4)n3)C2)cc1 (centres unmarked) [GSK1379715] are the same in “%Inh” value: 0% for the first, 0% for the second.

Going from Cn1ccc2ncnc(Oc3cccc(C(=O)Nc4ccccc4)c3)c21 to Cc1cccc(-c2nc(Nc3cccc(C(N)=O)c3)c3ccccc3n2)n1 [GW876019], the “%Inh” value rises from 8% to 24%.

Compared with O=C1NC(=O)C(N2CCc3ccccc32)=C1c1ccccc1Cl [SB-373598], COc1ccc(C2=C(Nc3cccc(C(=O)O)c3)C(=O)NC2=O)cc1 [SB-390765] is higher in “%Inh” value: 0% for the first, 8% for the second.

Going from COC(=O)c1c(-c2ccccc2)c2cc(OC)ccc2c(=O)n1Cc1ccccc1 to COC(=O)c1c(-c2ccccc2)c2cc(C(=O)O)ccc2c(=O)n1Cc1ccccc1, the “%Inh” value falls from 22% to 0%.

Cc1cccc(-c2nc(-c3ccc(S(C)(=O)=O)cc3)sc2-c2ccnc(NCCc3ccccc3)c2)c1 and Cc1cc(NCC(c2ccccc2)c2ccccc2)nc(NCc2ccc(C(F)(F)F)cc2)n1 [GW497681] are the same in “%Inh” value: 0% for the first, 0% for the second.

First: CN(C)CCN(C)C(=O)c1cc(-c2ccncc2)c(-c2ccc(Cl)c(O)c2)o1.Cl.Cl [SB-710397]
Second: Cc1nnc(-c2ccc3occ(-c4ccc(S(C)=O)cc4)c3c2)[nH]1 (centres unmarked)
The “%Inh” value of the first is higher: 14% for the first, 0% for the second.

Cc1cccc(-c2nc(C)cc(Nc3ccncc3)n2)n1 [GSK257997] and Nc1nc(-c2nccs2)c(-c2ccnc3ccccc23)s1 [GW693542] are the same in “%Inh” value: 0% for the first, 0% for the second.

Going from Cl.c1ccc(-c2n[nH]cc2-c2ccnc(-c3ccc(CN4CCOCC4)cc3)c2)nc1 [GW776245] to O=C(O)COc1ncnc2cc(-c3ccc4[nH]ncc4c3)sc12, the “%Inh” value rises from 13% to 14%.

Cc1ccc(NC(=O)Nc2cc(C(C)(C)C)nn2-c2ccccc2)cc1 [GSK1014915] and COc1ccccc1CNC(=O)c1cc(C(=O)c2ccccc2C)c[nH]1 [GSK364507] are the same in “%Inh” value: 0% for the first, 0% for the second.

In the case of CC1=C(C(=O)Nc2cc3cn[nH]c3cc2F)C(c2ccc(C(F)(F)F)cc2)CC(=O)N1 (centres unmarked) [GSK429286], the “%Inh” value was 0%.
